Some test systems named below: MOLT-4 leukemia; SR leukemia; RPMI-8226 leukemia; OVCAR-8 ovarian; OVCAR-5 ovarian; OVCAR-4 ovarian; SK-OV-3 ovarian; IGROV1 ovarian; OVCAR-3 ovarian; HS 578T breast.
Holding throughout (test): NCI-60 one-dose screen, 48 h (100 = growth as untreated, 0 = no growth, -100 = all killed)
Details in all cases: 10 µM

“And” between values parts separate entries of the source, which are not always exact repeats. Equal values may be shown once. This is part of a sample that, as a whole, favours compounds with a hit. Of some 83,000 tested, about 20% had one in any assay.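 Testing used 96-well plates and a 48-hour single-concentration exposure. Example: -40 means 40% of the starting cells died.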 A number with no mark means an inactive call. The source made the active and inactive calls. Rule for the calls: active = growth percent below 10; inactive = the rest.

With `CC(Cc1ccc2c(c1)OCO2)NN` (configuration not stated), the growth in the assay with MOLT-4 leukemia is 78.4%; in the assay with SR leukemia, 91.6%; in the assay with RPMI-8226 leukemia, 91.8%; with OVCAR-8 ovarian, 97.7%; in the assay with OVCAR-5 ovarian it was 100%; in the assay on OVCAR-4 ovarian it was 106%. The growth with SK-OV-3 ovarian is 84.8%; in the assay on IGROV1 ovarian, 100%; in the assay with OVCAR-3 ovarian, 112%; in the assay with HS 578T breast, 93.3%.

On to `Oc1ccccc1-c1ccccc1`, for which the growth in the assay on MOLT-4 leukemia is 90.1% and 93.8%; in the assay with SR leukemia, 92% and 87.9%; with RPMI-8226 leukemia, 98.7% and 93.2%; in the assay on OVCAR-8 ovarian, 100% and 98%; in the assay with OVCAR-5 ovarian it was 105% and 109%; in the assay with OVCAR-4 ovarian, 108% and 104%. In addition, the growth in the assay on SK-OV-3 ovarian was 92.2% and 102%; in the assay with IGROV1 ovarian it was 97.9% and 107%; with OVCAR-3 ovarian it was 103% and 116%; with HS 578T breast, 104% and 120%.

For `COc1ccccc1[As]=[As]c1ccccc1OC` (configuration not stated), the growth is -9.7% (active) with MOLT-4 leukemia; -2.26% (active) in the assay on SR leukemia; -15.1% (active) in the assay on RPMI-8226 leukemia; -83.1% (active) in the assay on OVCAR-8 ovarian; -93.2% (active) with OVCAR-5 ovarian; -85.1% (active) with OVCAR-4 ovarian. Further, the growth is -99.7% (active) in the assay on SK-OV-3 ovarian, -76.9% (active) in the assay with IGROV1 ovarian, -93.3% (active) in the assay with OVCAR-3 ovarian and -11.6% (active) with HS 578T breast.

For `O=S(=O)(F)c1ccc(Cl)cc1`, the growth with MOLT-4 leukemia is 105%; with SR leukemia it was 107%; with RPMI-8226 leukemia, 97.9%; in the assay on OVCAR-8 ovarian, 102%; in the assay on OVCAR-5 ovarian, 113%; in the assay with OVCAR-4 ovarian it was 115%. In addition, the growth in the assay on SK-OV-3 ovarian is 104%; in the assay with IGROV1 ovarian, 113%; with OVCAR-3 ovarian, 108%.

As for `COc1cc(/C=C/[N+](=O)[O-])cc(Br)c1OC`, the growth in the assay on MOLT-4 leukemia was 10%; in the assay with SR leukemia, -5.8% (active); in the assay on RPMI-8226 leukemia it was -15.7% (active); with OVCAR-8 ovarian, 31.2%; in the assay on OVCAR-5 ovarian, 65.4%; in the assay with OVCAR-4 ovarian, 60.3%. In addition, the growth with SK-OV-3 ovarian was 94.7%; in the assay on IGROV1 ovarian, 1.74% (active); in the assay on OVCAR-3 ovarian, 69.9%.

As for `O=[P+](O)c1ccccc1`, the growth with MOLT-4 leukemia is 107%; in the assay with SR leukemia, 102%; with RPMI-8226 leukemia, 98.6%; in the assay on OVCAR-8 ovarian, 99.9%; with OVCAR-5 ovarian, 108%; in the assay with OVCAR-4 ovarian, 114%. The growth is 101% with SK-OV-3 ovarian, 115% in the assay with IGROV1 ovarian, 109% with OVCAR-3 ovarian and 106% in the assay with HS 578T breast.

With `O=C1CCC(=O)N1SC(Cl)(Cl)Cl`, the growth in the assay with MOLT-4 leukemia was 90.4%; with SR leukemia, 95.2%; in the assay on RPMI-8226 leukemia it was 108%; in the assay with OVCAR-8 ovarian, 106%; in the assay on OVCAR-5 ovarian it was 110%; in the assay with OVCAR-4 ovarian it was 110%. For the same molecule, the growth was 109% with SK-OV-3 ovarian, 92.6% with IGROV1 ovarian and 122% in the assay with OVCAR-3 ovarian.

For `[Cl][Hg][c]1ccc2ccccc2c1`, the growth with MOLT-4 leukemia was -1.79% (active); in the assay on SR leukemia it was -38% (active); in the assay with RPMI-8226 leukemia, -11.1% (active); in the assay on OVCAR-8 ovarian it was -43.9% (active); in the assay on OVCAR-5 ovarian, -13.7% (active); with OVCAR-4 ovarian, -89.7% (active). The growth is 2.89% (active) in the assay with SK-OV-3 ovarian, -76.6% (active) with IGROV1 ovarian, -97.8% (active) in the assay on OVCAR-3 ovarian and 2.36% (active) in the assay with HS 578T breast.

As to `CCCCCCCC[N+]12CN3CN(CN(C3)C1)C2`, the growth is 120% in the assay with MOLT-4 leukemia; 92.7% in the assay on SR leukemia; 90.1% in the assay with RPMI-8226 leukemia; 101% in the assay with OVCAR-8 ovarian; 96.5% in the assay on OVCAR-5 ovarian; 99.2% with OVCAR-4 ovarian. For the same molecule, the growth with SK-OV-3 ovarian was 103%; in the assay with IGROV1 ovarian, 108%; in the assay on OVCAR-3 ovarian, 97.9%; with HS 578T breast it was 92.4%.

For `O=C(CBr)Nc1ccccc1`, the growth in the assay with MOLT-4 leukemia was 42.6%; in the assay with SR leukemia, 48.1%; in the assay with RPMI-8226 leukemia, 100%; in the assay with OVCAR-8 ovarian, 98%; with OVCAR-5 ovarian, 128%; with OVCAR-4 ovarian it was 92.5%. Further, the growth in the assay on SK-OV-3 ovarian is 113%; with IGROV1 ovarian it was 106%; in the assay with OVCAR-3 ovarian it was 98.3%; in the assay with HS 578T breast, 99.9%.

On to `CCOP(=O)(OCC)C(O)c1ccccc1Cl` (configuration not stated), for which the growth was 97.8% in the assay with MOLT-4 leukemia; 93.2% in the assay on SR leukemia; 102% with RPMI-8226 leukemia; 100% in the assay on OVCAR-8 ovarian; 87.2% in the assay on OVCAR-5 ovarian; 106% in the assay on OVCAR-4 ovarian. Also, the growth in the assay on SK-OV-3 ovarian is 96.5%; in the assay on IGROV1 ovarian it was 93.5%; with OVCAR-3 ovarian it was 99.5%; with HS 578T breast, 106%.

Turning to `Cc1cc(C)c(C[N+](C)(C)C)c(C)c1C`, the growth is 3.91% (active) in the assay with MOLT-4 leukemia; 7.44% (active) in the assay on SR leukemia; -18.4% (active) with RPMI-8226 leukemia; 6.43% (active) in the assay with OVCAR-8 ovarian; 10.1% with OVCAR-5 ovarian; 8.09% (active) in the assay on OVCAR-4 ovarian. In addition, the growth in the assay on SK-OV-3 ovarian is 7.37% (active); in the assay with IGROV1 ovarian it was 7.5% (active); in the assay with OVCAR-3 ovarian it was 11.4%; in the assay with HS 578T breast, 0.977% (active).
